D1 antagonist: antagonists of human D1 dopamine receptor | HEK293 TREx D1 cells, calcium flux, dopamine EC80; hits give low values | activity change, negative = inhibition, % at 10 µM | AID 504652 | 360,000 compounds, 3.2% hits; in the data active means activity change below about -30%
Target sequence (P21728 whole entry, looked up): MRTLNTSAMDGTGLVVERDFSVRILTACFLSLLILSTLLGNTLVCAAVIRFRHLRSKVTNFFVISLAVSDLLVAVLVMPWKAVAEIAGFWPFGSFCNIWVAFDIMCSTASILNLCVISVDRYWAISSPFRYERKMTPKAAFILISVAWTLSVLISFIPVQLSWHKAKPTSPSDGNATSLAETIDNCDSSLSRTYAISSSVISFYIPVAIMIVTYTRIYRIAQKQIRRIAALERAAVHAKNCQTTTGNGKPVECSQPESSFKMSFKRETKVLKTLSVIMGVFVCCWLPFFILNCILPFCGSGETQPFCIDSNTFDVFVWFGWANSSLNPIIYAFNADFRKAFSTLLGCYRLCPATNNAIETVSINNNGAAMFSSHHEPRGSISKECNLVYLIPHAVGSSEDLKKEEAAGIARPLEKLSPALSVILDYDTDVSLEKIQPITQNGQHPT
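Kinetic fluorescence of a calcium dye serves as the read-out. D1-expressing Hek293 Trex cells, induced overnight at 30 C, are exposed to compound for 180 s before an EC80 dopamine addition, then read 180 s further.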
D1 agonist: agonists of human D1 dopamine receptor. P21728. AID 504660. 360,000 compounds, 1% hits. activation, % at 2 µM. HEK293 T-REx D1 cells, calcium flux, agonist mode; in the data active means activation above about 30%
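Tetracycline-induced HEK293 TREx D1 cells, force-coupled to calcium signalling, were dye-loaded with a no-wash calcium kit. Compound was pin-added after a 10 s baseline. Fluorescence was read kinetically at 1 cycle/s for 180 s, with calcium rises flagged as agonism.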
D1 PAM: potentiators of human D1 dopamine receptor; HEK293 TREx D1 cells, calcium flux, dopamine EC20 potentiation; potentiation, % at 10 µM; 360,000 compounds, 0.036% hits; AID 504651; in the data active means potentiation above about 30%
D3 ag: activates the human D3 dopamine receptor; P35462; D3R DiscoveRx beta-arrestin cells, luminescence, 90 min; max activation, %; 410,000 compounds, 0.58% hits; in the data active means max activation above about 30%
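Agonist-mode cell screen: cells plated at 1500/well and incubated overnight at 37 °C, then exposed to library compounds for 90 min at 37 °C. Detection reagent was added for 30–60 min at room temperature, and luminescence was read.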
D3 antag: antagonists of human D3 dopamine receptor | P35462 | D3R cells, DiscoveRx beta-arrestin luminescence, antagonist mode; hits give low values | max response, negative = inhibition, % | 360,000 compounds, 2.5% hits | AID 652054; in the data active means max response below about -50%
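Cells plated overnight at 1500 cells/well, then exposed to library compounds with dopamine controls for 90 minutes at 37 degrees C. DiscoveRx reagent added for 30–60 minutes at room temperature; luminescence read, quantitative HTS format.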
Numbers stand for hits; n = inactive; u = inconclusive; x = no result shown; ! = a repeat was not active. In the library only some 6.1% were active in any assay of this set; here they are far more common.

SMILES | D1 antagonist | D1 agonist | D1 PAM | D3 ag | D3 antag
CCC(CC)NC(=O)COC(=O)CCC(=O)c1ccc(Cl)cc1 | n | n | n | 41 | n
COC(=O)c1[nH]c2cccc(OC)c2c1NC(=O)CCN1CCN(c2ccccc2F)CC1 | -57 | n | n | x | x
CCC(=O)Nc1ccc(CC)cc1-c1nc2ccccc2n(CC(=O)Nc2cccc(OC)c2)c1=O | n | n | n | n | x
CC(NCc1ccc2c(c1)OCO2)C(=O)N1CCc2ccccc21 (centres undefined) | n | n | n | n | -107
OC(c1cc(Cl)cc(Cl)c1)c1ncc(-c2ccccc2F)[nH]1 (centres undefined) | x | x | x | n | n
O=C(Nc1ccc2c(c1)OCCO2)C1CCN(C(=O)c2ccc(Br)cc2)CC1 | n | n | n | n | n
O=c1c2ccccc2nc(SCCN2CCCCC2)n1CCc1ccccc1 | n | n | n | n | -56.1
CCOC(=O)C1(Cc2ccc(Cl)cc2)CCN(C(C)Cc2ccc(O)c(OC)c2)CC1 (centres undefined) | -37 | n | n | n | u
CCOC(=O)c1cc(-c2ccc(OC)cc2)n(CCC(=O)NCc2ccc(OC)cc2)c1C | n | n | n | n | x
COc1ccc(OC)c(/C=C/c2nc3ccccc3[nH]c2=O)c1 | n | 62 | n | n | n
CN(CCC#N)C(=S)Nc1ccc(F)cc1 | -30.5 | n | n | n | n
COc1ccc(OC)c(/C=C/C(=O)OCC(=O)Nc2nnc(-c3ccccc3)o2)c1 | n | n | x | n | n
CCCc1cc2c(-c3ccccc3)cc(=O)oc2cc1OCc1ccc(C(=O)O)o1 | n | n | n | n | n
Cc1ccccc1OCc1nc2ccc(S(=O)(=O)N3CCOCC3)cc2[nH]1 | n | n | n | n | n
Cc1ccc(C(=O)Nc2ccc(N3CCN(S(C)(=O)=O)CC3)cc2)cc1C | n | n | n | n | n
COc1ccc(CN=C2Nc3ccccc3CS2)cc1 | -32 | n | n | n | n
COc1cccc(C=NCC(C)N=Cc2cccc(OC)c2O)c1O (centres undefined) | n | n | n | n | -103
CCOc1ccc(CCNC(=O)C(O)c2ccccc2)cc1 (centres undefined) | n | n | n | n | n
Cc1cccc(-c2cnc(C(O)c3ccc(Cl)cc3C)[nH]2)c1 (centres undefined) | x | x | x | n | n
CCn1cc(C(=O)OCC(=O)Nc2cc(OC)cc(OC)c2)c(=O)c2ccc(C)nc21 | n | n | n | n | x
COc1cccc(NC(=O)Nc2cc(C(=O)O)ccc2C)c1 | -43 | n | n | n | n
O=C1c2ccccc2C(=O)N1Nc1ccc([N+](=O)[O-])cc1[N+](=O)[O-] | n | n | n | n | -75
CC(CCc1ccccc1)NS(=O)(=O)c1ccccc1Cl (centres undefined) | n | n | n | n | n
S=C(NCc1ccc(Cl)cc1)Nc1ccncc1 | -43 | n | n | n | n
Cc1ccc(NC(=O)c2cnn(-c3ccccc3)c2C)cc1 | n | n | n | n | n
SMILES | D1 antagonist | D1 agonist | D1 PAM | D3 ag | D3 antag
CN(C)c1ccc(C=c2c3ccccc3n3c2c2c([n+]3C)CCCC2)cc1 | x | x | x | n | n
Cc1ccc(NS(=O)(=O)c2ccc3c(c2)CCN3C(=O)CCC(=O)O)cc1Cl | n | 40 | n | n | n
CC(C)(C)NCC(O)COc1ccccc1C1CCCC1 (centres undefined) | n | 31 | n | n | u
CCCC(=O)OC1CC(C)N(C(=O)c2ccccc2)c2ccc(C)cc21 (centres undefined) | n | 32 | n | n | u
Cc1nnsc1SC(C)C(=O)O (centres undefined) | -49.7 | n | n | n | n
COc1ccccc1-c1nnc(SCC(=O)Nc2ccc(N3CCOCC3)cc2)n1C | -36 | n | n | n | n
Cc1ccc(S[C@@H](CCN2CC[C@H](C)CCC2=O)c2ccccc2)cc1 | n | n | n | n | n
CCOC(=O)c1nc2sc(C)c(C)c2c(=O)[nH]1 | x | x | x | n | n
Cc1c(Cl)cccc1NC(=O)CN1CCC(C(O)(c2ccccc2)c2ccccc2)CC1 | n | n | n | n | -62.2
Cc1cc(C2(c3ccc(O)c(C)c3)OC(=O)c3ccccc32)ccc1O | n | n | n | n | n
CCc1cccc(-n2c(=O)c3cccnc3n2CC(=O)NCc2ccccc2)c1 | n | n | n | n | x
COc1cc(NC(=O)c2ccco2)c(OC)cc1NC(=O)Nc1ccc(Cl)cc1 | -44 | n | n | n | n
O=[N+]([O-])c1ccc(NC(=S)NCc2ccc(F)cc2)cc1 | -35 | n | n | n | u
Cc1sc2ncnc(NC3CCN(Cc4ccccc4)CC3)c2c1C | -53.1 | n | n | n | -74.9
C=CCC1=C/C(=C\c2c(N)n3nc(CC(=O)N4CCCC4)sc3nc2=O)C=C(OC)C1=O | n | 109 | n | n | n
Cc1cccc(Oc2coc3cc(OCC(=O)NC4CCCCC4)ccc3c2=O)c1 | n | n | n | n | x
C/C(=C/C(=O)N1CCc2ccccc21)C(=O)O | n | n | n | n | n
COc1ccc(-c2nc(CCNC(=O)c3c(F)cccc3Cl)cs2)cc1 | n | n | n | n | x
COC(=O)CSc1nnc(-c2ccncc2)n1N | n | n | n | n | n
Cc1csc2ncc(C(=O)NCc3ccccc3Cl)c(=O)n12 | -33.7 | n | n | n | n
CCN1C(=O)c2ccc(C(=O)Nc3cccc(C(=O)O)c3)cc2C1=O | n | n | n | n | n
CCc1c(C)sc(NC(=O)c2cc(-c3ccc(OC)cc3)on2)c1C#N | n | n | n | n | x
COc1ccccc1NS(=O)(=O)c1cc([N+](=O)[O-])ccc1N/N=C/c1sc(N2CCOCC2)nc1-c1ccccc1 | n | 33.4 | n | n | -84.1
CCCNc1ccc(S(=O)(=O)N(C(C)C)C(C)C)cn1 | n | n | n | n | -75
Cc1ccc(NC(=O)CCCN2C(=O)c3cccc4cccc(c34)C2=O)cc1 | n | n | n | n | n
SMILES | D1 antagonist | D1 agonist | D1 PAM | D3 ag | D3 antag
CCc1ccc(-n2nc(C)c3c(C(=O)N4CCN(c5ccccc5)CC4)cc(C)nc32)cc1 | -36 | n | n | n | x
COc1ccccc1C(=O)N1CCCCC1CCN1CCOCC1 (centres undefined) | n | n | n | n | x
Cc1ccc(Nc2ccc(-n3ccnc3)nn2)cc1C | n | n | n | n | n
COC1CCN(C(=O)c2ccc(OC3CCN(CCc4ccccc4)CC3)cc2)CC1 | n | n | n | n | n
CCC(C)NCCOCCOc1ccccc1-c1ccccc1 (centres undefined) | n | n | n | n | -69
Oc1ccc(Cl)cc1CNn1cnnc1 | n | n | n | n | n

Source: PubChem (National Center for Advancing Translational Sciences (NCATS))
